Reference: PubChem BioAssay AID743482 (Broad Institute, 2014)
Values without a mark were called inactive.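 How the source made its calls: active means falling viability signal whose fitted half-maximal concentration is at most twice the highest tested dose; inconclusive means flat fit with a moderate drop, or a poor curve fit; inactive means the rest.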

Assay: HepG2 viability loss by ATP level – cell-based, CellTiter-Glo luminescence, dry powder, cytotoxicity control, dose response (AID 743482)
Conditions: 72 h; series mostly up to 26 µM; activity change, negative = cytotoxicity: at the top concentration

Structure (SMILES) | activity change, negative = cytotoxicity [%]
C[C@H](CO)N1C[C@H](C)[C@H](CN(C)C(=O)Nc2ccc(F)cc2)OCCCC[C@H](C)Oc2ccc(NC(=O)C3CCCCC3)cc2C1=O | 51.3
C[C@H](CO)N1C[C@H](C)[C@H](CN(C)C(=O)Nc2ccc(F)cc2)OCCCC[C@H](C)Oc2ccc(NC(=O)C3CCCC3)cc2C1=O | 6.05
C[C@H](CO)N1C[C@H](C)[C@H](CN(C)C(=O)Nc2ccccc2)OCCCC[C@H](C)Oc2ccc(NC(=O)C3CCCCC3)cc2C1=O | 4.6
C[C@H](CO)N1C[C@H](C)[C@H](CN(C)C(=O)Nc2ccc(F)cc2)OCCCC[C@H](C)Oc2ccc(NC(=O)C3CCOCC3)cc2C1=O | 13
C[C@@H]1CCCCO[C@@H](CN(C)C(=O)Nc2cccc3ccccc23)[C@H](C)CN([C@@H](C)CO)C(=O)c2cc(NC(=O)C3CCCCC3)ccc2O1 | -6.6
CC(=O)Nc1ccc2c(c1)C(=O)N([C@H](C)CO)C[C@H](C)[C@H](CN(C)C(=O)Nc1ccc(F)cc1)OCCCC[C@H](C)O2 | 1.82
CC(C)(C)c1ccc(-c2nc(-c3ccncc3)no2)cc1 | -8.66
COc1ccc(S(=O)(=O)N(C)C[C@@H]2OCCCC[C@H](C)Oc3ccc(NS(=O)(=O)c4ccc(Cl)cc4)cc3C(=O)N([C@@H](C)CO)C[C@@H]2C)cc1 | -12
C[C@H](CO)N1C[C@H](C)[C@H](CN(C)C(=O)Nc2ccc(F)cc2)OCCCC[C@H](C)Oc2ccc(NC(=O)C3CCCCCC3)cc2C1=O | 14
C[C@H](CO)N1C[C@H](C)[C@H](CN(C)C(=O)Nc2ccc3ccccc3c2)OCCCC[C@H](C)Oc2ccc(NC(=O)C3CCCCC3)cc2C1=O | 29.9
C[C@H](CO)N1C[C@H](C)[C@H](CN(C)C(=O)Nc2ccccc2F)OCCCC[C@H](C)Oc2ccc(NC(=O)C3CCCCC3)cc2C1=O | 5.81
C[C@H](CO)N1C[C@H](C)[C@@H](CN(C)C(=O)Nc2cccc3ccccc23)OCCCC[C@H](C)Oc2ccc(NC(=O)C3CCCCC3)cc2C1=O | 16.4
Cc1ccc(NC(=O)N(C)C[C@@H]2OCCCC[C@H](C)Oc3ccc(NC(=O)C4CCCCC4)cc3C(=O)N([C@H](C)CO)C[C@@H]2C)cc1 | 8.53
C[C@H](CO)N1C[C@H](C)[C@H](CN(C)C(=O)Nc2cccc3ccccc23)OCCCC[C@H](C)Oc2ccc(NC(=O)NC3CCCCC3)cc2C1=O | 2.98
C[C@@H]1CCCCO[C@H](CN(C)C(=O)Nc2cccc3ccccc23)[C@@H](C)CN([C@H](C)CO)C(=O)c2cc(NC(=O)C3CCCCC3)ccc2O1 | 18.3
C[C@H](CO)N1C[C@H](C)[C@H](CN(C)C(=O)Nc2ccccc2)OCCCC[C@H](C)Oc2ccc(NC(=O)CCC(F)(F)F)cc2C1=O | 15.7
C[C@H](CO)N1C[C@H](C)[C@H](CN(C)C(=O)Nc2ccc(F)cc2)OCCCC[C@H](C)Oc2ccc(NC(=O)NC3CCCCC3)cc2C1=O | 39
C[C@H](CO)N1C[C@H](C)[C@H](CN(C)C(=O)Nc2ccc3c(c2)OCO3)OCCCC[C@H](C)Oc2ccc(NC(=O)NC3CCCCC3)cc2C1=O | 4.37
C[C@H]1CCCCO[C@@H](CN(C)S(=O)(=O)c2ccc(Cl)cc2)[C@@H](C)CN([C@@H](C)CO)C(=O)c2cc(NC(=O)NC3CCCCC3)ccc2O1 | -6.85
C[C@H](CO)N1C[C@H](C)[C@H](CN(C)C(=O)Nc2cccc3ccccc23)OCCCC[C@H](C)Oc2ccc(NC(=O)CCC(F)(F)F)cc2C1=O | 20.8
C[C@@H]1CN([C@H](C)CO)C(=O)c2cc(NC(=O)C3CCCCC3)ccc2O[C@@H](C)CCCCO[C@H]1CN(C)C(=O)Nc1cccc2ccccc12 | -23.2
C[C@@H]1CCCCO[C@H](CN(C)C(=O)Nc2cccc3ccccc23)[C@H](C)CN([C@H](C)CO)C(=O)c2cc(NC(=O)C3CCCCC3)ccc2O1 | 26.6
C[C@H](CO)N1C[C@H](C)[C@H](CN(C)C(=O)Nc2ccccc2)OCCCC[C@H](C)Oc2ccc(NC(=O)Nc3ccc4c(c3)OCO4)cc2C1=O | 2.13
C[C@H]1CCCCO[C@@H](CN(C)C(=O)Nc2ccc3c(c2)OCO3)[C@@H](C)CN([C@@H](C)CO)C(=O)c2cc(NC(=O)NC3CCCCC3)ccc2O1 | 6.93
C[C@H](CO)N1C[C@H](C)[C@H](CN(C)C(=O)Nc2ccc(F)cc2)OCCCC[C@H](C)Oc2ccc(NC(=O)C3CC3)cc2C1=O | 15.6
C[C@H](CO)N1C[C@H](C)[C@H](CN(C)C(=O)Nc2ccccc2)OCCCC[C@H](C)Oc2ccc(NC(=O)NC3CCCCC3)cc2C1=O | 18.5
